According to PubChem BioAssay AID720650 (Broad Institute, 2013):
Active and inactive are the calls of the source. How the calls were made is not given here.

Experiment: Biochemical counterscreen for C difficile toxins, absence of UDPG, inhibitor dose response (AID 720650)
Conditions: series mostly up to 19.5 µM
For `COc1ccc(NS(=O)CCCc2ccccc2)cc1` (centres undefined), the AC50 was “inactive”.
With `CC1=C(C(=O)OCC2CCCO2)C(c2coc3ccccc3c2=O)C2=C(CCCC2=O)N1` (centres undefined) the AC50 was “inactive”.
For `Oc1ccc(CCc2ccccn2)cc1`, the AC50 was 11.6 µM (active).
With `CN1C(=O)c2cc(NC(=O)c3cccc(F)c3)ccc2OC[C@@H]2O[C@@H](CC(=O)NCC3CCCCC3)CC[C@@H]21` the AC50 was “inactive”.
In the case of `CCCS(=O)(=O)NC(=O)C1(C)CCN(C(=O)c2ccco2)C1` (centres undefined), the AC50 is reported as “inactive”.
With `COc1ccc(C2=NS(=O)(=O)N(C)C(C(=O)N(C)Cc3ccccc3)=C2)cc1OC` the AC50 was “inactive”.
In the case of `Cc1cnc([N+](=O)[O-])n1CCOC(=O)NC(=O)c1ccc(F)cc1`, the AC50 is reported as “inactive”.
With `O=C(Nc1ccc(N2CCOCC2)c(Cl)c1)c1ccc(Cl)cc1` the AC50 was 12.3 µM (active).
For `CCN(CC)CCNc1ccc(C)c2sc3ccc(O)cc3c(=O)c12`, the AC50 was 5.7 µM (active).
For `Cc1cc(O)ccc1NC(=O)c1ccccc1`, the AC50 was 17.9 µM (active).
In the case of `COc1ccc(C(CNC(=O)c2oc3ccc(OC)cc3c2C)N2CCCC2)cc1` (centres undefined), the AC50 is reported as > 39 µM (inactive).
For `O=C(Nc1ccc(N2CCOCC2)c(Cl)c1)c1ccc2c(c1)OCCO2`, the AC50 was “inactive”.
In the case of `CN1C(=O)c2cc(NC(=O)c3cccc(F)c3)ccc2OC[C@H]2O[C@H](CC(=O)NCC3CCCCC3)CC[C@@H]21`, the AC50 is reported as “inactive”.
With `COc1cc(/C=C/C(=O)OCC(=O)NC(=O)NC(C)(C)C)ccc1O` the AC50 was “inactive”.
For `C=CC[C@@H](CC(=O)N(CCO)Cc1ccccc1)C(=O)NC[C@@H](OC(=O)[C@@H](CC=C)CC(=O)OC(C)(C)C)c1ccccc1`, the AC50 was “inactive”.
For `O=C(/C=C/c1ccc(O)cc1)c1ccccc1`, the AC50 was 9.92 µM (active).
For `Cc1c(CCCC(=O)O)sc(N)c1C(=O)c1cccc(C(F)(F)F)c1`, the AC50 was “inactive”.
In the case of `COc1cccc(CC(=O)OCC(=O)Nc2c(C)nn(-c3ccccc3)c2C)c1`, the AC50 is reported as “inactive”.
In the case of `O=C(C[C@@H]1C[C@H]2c3cc(NC(=O)c4ccc5c(c4)OCO5)ccc3O[C@H]2[C@H](CO)O1)NCc1cccc(F)c1`, the AC50 is reported as “inactive”.
In the case of `Cc1ccc(Oc2c(CO)c(-c3ccccc3)nn2C)cc1`, the AC50 is reported as “inactive”.
In the case of `Cc1cc(O)ccc1N=Cc1c(C(F)(F)F)[nH][nH]c1=O`, the AC50 is reported as 10.9 µM (active).
For `COc1ccc2nccc(/C=C/c3ccnc4ccc(OC)cc34)c2c1`, the AC50 was “inactive”.
With `O=C(O)c1cccnc1SCc1ccccc1Cl` the AC50 was “inactive”.
For `O=C(C[C@H]1CC[C@@H]2[C@H](COC[C@@H](O)CN2C(=O)Nc2ccc(Cl)c(Cl)c2)O1)NCc1ccncc1`, the AC50 was “inactive”.
For `Cn1cnnc1SCC(=O)NC1CCCCC1`, the AC50 was “inactive”.
For `CCNC(=O)C[C@@H]1CC[C@H]2[C@H](COc3ccc(NC(C)=O)cc3C(=O)N2C)O1`, the AC50 was “inactive”.
For `Cc1[nH]nc(-c2ccc(O)cc2O)c1Oc1ccccc1`, the AC50 was 14.6 µM (active).
In the case of `CCNC(=O)C[C@H]1CC[C@@H]2[C@@H](COc3ccc(NC(=O)c4ccc5c(c4)OCO5)cc3C(=O)N2C)O1`, the AC50 is reported as > 39 µM (inactive).
In the case of `Cc1cc(C)c2nc(C)cc(N/N=C/c3ccc(O)cc3)c2c1`, the AC50 is reported as 12.1 µM (active).
In the case of `CCOC(=O)[C@H]1[C@H]2COc3ccc(OC)cc3[C@@H]2N2C(=O)CN(Cc3ccc(Cl)cc3)C(=O)[C@@]12C`, the AC50 is reported as “inactive”.
For `CC(/C=N/n1c(-c2ccncc2)n[nH]c1=S)=C\c1ccco1`, the AC50 was “inactive”.
In the case of `COc1cc(/C=C(\C#N)C(=O)Nc2ccc3c(c2)OCCO3)ccc1O`, the AC50 is reported as > 39 µM (inactive).
With `COc1cc(-c2n[nH]c(=S)n2/N=C/c2cccn2C)cc(OC)c1OC` the AC50 was “inactive”.
In the case of `Cn1cc(C(CO)Cc2ccccc2)c2ccccc21` (centres undefined), the AC50 is reported as > 39 µM (inactive).
In the case of `Cc1ccc(NCCN(C)C)c2c(=O)c3cc(O)ccc3sc12`, the AC50 is reported as 5.2 µM (active).
For `COc1ccc(NC(=O)CN(C)C(=O)c2cccc(NS(=O)(=O)c3ccc(Br)cc3)c2)cc1`, the AC50 was “inactive”.
In the case of `COc1cc(OC)cc(C(=O)NNC(=O)CN2C(=O)NC(C)(c3ccc(C)cc3)C2=O)c1` (centres undefined), the AC50 is reported as “inactive”.
For `Cc1cccc(/C=C/c2onc(C)c2S(=O)(=O)N2CCC(C(=O)NC(C)(C)C)CC2)c1`, the AC50 was “inactive”.
For `COc1ccccc1/C=C/c1onc(C)c1S(=O)(=O)N1CCC(C(=O)NC(C)C)CC1`, the AC50 was “inactive”.
